The text below walks through data of PubChem BioAssay (NCI).

Structures are written as SMILES. About 83,000 compounds went through this panel and 20% of them were active in at least one assay; those are over-represented in the sample as a whole.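 Interpretation: 100, growth as untreated; towards 0, rising growth inhibition; 0, no net growth; 0 to -100, cell death. Compounds scoring below 10 were considered active.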 Unmarked numbers belong to inactive results. Active and inactive are the calls of the source.

Some test systems named below: OVCAR-8 ovarian; OVCAR-5 ovarian; OVCAR-4 ovarian; SK-OV-3 ovarian; IGROV1 ovarian; OVCAR-3 ovarian; HS 578T breast; NCI/ADR-RES ovarian; T-47D breast; BT-549 breast; MDA-MB-435 melanoma; SW-620 colon; MCF7 breast; HCT-116 colon; HCC-2998 colon; KM12 colon; RPMI-8226 leukemia.
What all share (test): NCI-60 one-dose screen, 48 h (100 = growth as untreated, 0 = no growth, -100 = all killed)
Details in all cases: 10 µM unless noted

Consider `CCCCCCCC/C=C\CCCCCCCCOc1ccccc1CC(=O)NCC[N+]1(C)CCCC1`, for which the growth in the experiment on OVCAR-8 ovarian was 80.9%; with OVCAR-5 ovarian, 62.1%; with OVCAR-4 ovarian, 86.8%; with SK-OV-3 ovarian, 89.6%; with IGROV1 ovarian, 10.9%; in the experiment on OVCAR-3 ovarian it was 91.8%. In addition, the growth is 86.9% in the experiment on HS 578T breast; 110% in the experiment on NCI/ADR-RES ovarian; 90.5% in the experiment on T-47D breast; 94.5% in the experiment with BT-549 breast; 71.2% in the experiment on MDA-MB-435 melanoma; 78.9% with SW-620 colon. The growth was 82.6% with MCF7 breast, 74.7% in the experiment with HCT-116 colon, 74.8% with HCC-2998 colon and 51.8% in the experiment with KM12 colon.

Take `CCCCCCCC/C=C/CCCCCCCC1=NC(C)(C)CN1CC(C)O` (stereo not drawn): the growth in the experiment with OVCAR-8 ovarian is 38.8%; in the experiment with OVCAR-5 ovarian, 83.8%; in the experiment with OVCAR-4 ovarian, 61.7%; with SK-OV-3 ovarian it was 88.5%; with IGROV1 ovarian it was -15.1% (active); in the experiment with OVCAR-3 ovarian, 31%. In addition, the growth was 3.01% (active) with HS 578T breast; 73.4% in the experiment on NCI/ADR-RES ovarian; 28.6% in the experiment on T-47D breast; 86.7% in the experiment with BT-549 breast; 6% (active) with MDA-MB-435 melanoma; 6.69% (active) in the experiment with SW-620 colon. Also, the figures for the growth with HCT-116 colon, in the experiment on HCC-2998 colon and with KM12 colon were -85% (active), 0.965% (active) and 6.06% (active), respectively.

As for `CSc1ccc2c(c1)N(CCC1CCCCN1C)c1ccccc1S2` (stereo not drawn), the growth is 26.3% in the experiment with RPMI-8226 leukemia; 69.9% in the experiment on OVCAR-8 ovarian; 64% in the experiment with OVCAR-4 ovarian; 81% in the experiment with SK-OV-3 ovarian; 36.4% in the experiment on IGROV1 ovarian; 92.3% in the experiment on OVCAR-3 ovarian. The growth in the experiment on HS 578T breast was 47.6%; with NCI/ADR-RES ovarian, 65.6%; with BT-549 breast, 67.9%; in the experiment on MDA-MB-435 melanoma, 42.6%; with SW-620 colon it was 75.6%; in the experiment on MCF7 breast, 5.18% (active). Moreover, the results for the growth with HCT-116 colon, in the experiment with HCC-2998 colon and in the experiment with KM12 colon were 42.3%, 34.4% and 45%, respectively.

As for `COc1ccc(OC)c(/C=C/c2nc(=S)n(-c3ccc(Cl)cc3)[nH]2)c1`, the growth with OVCAR-8 ovarian is 88.6%; in the experiment on OVCAR-5 ovarian, 116%; in the experiment with OVCAR-4 ovarian, 91.6%; in the experiment on SK-OV-3 ovarian, 73.5%; with IGROV1 ovarian, 40.1%; in the experiment with OVCAR-3 ovarian, 29.4%. The growth is 98.7% in the experiment on HS 578T breast; 72.5% with T-47D breast; 67.2% with BT-549 breast; -10.3% (active) in the experiment on MDA-MB-435 melanoma; 50.4% in the experiment on SW-620 colon; 32% in the experiment on MCF7 breast. Moreover, the growth with HCT-116 colon is 29.6%; with HCC-2998 colon, 45.6%; in the experiment with KM12 colon it was 40.9%.

Consider `O=C(/C=C/c1cc2ccccc2[nH]c1=O)c1ccc(O)cc1`, for which the growth in the experiment on OVCAR-8 ovarian was 22.3%; in the experiment with OVCAR-5 ovarian, 78.6%; in the experiment on OVCAR-4 ovarian, 62.9%; in the experiment with SK-OV-3 ovarian it was 39.8%; in the experiment with IGROV1 ovarian, 53.8%; in the experiment with OVCAR-3 ovarian it was -18.8% (active). In addition, the growth with HS 578T breast was -27.2% (active); in the experiment with NCI/ADR-RES ovarian it was 36.4%; in the experiment with T-47D breast it was 66.1%; in the experiment on BT-549 breast, 28%; with MDA-MB-435 melanoma, 34.3%; in the experiment with SW-620 colon it was -10.8% (active). Besides, the growth in the experiment with MCF7 breast was 14.7%; with HCT-116 colon, 12.9%; with HCC-2998 colon, 93.1%; in the experiment on KM12 colon, -8.87% (active).

Turning to `Cc1c(C)c(N2C(=O)C=CC2=O)c(C)c(C)c1N1C(=O)C=CC1=O`, the growth in the experiment with OVCAR-8 ovarian was 96.1%; in the experiment with OVCAR-5 ovarian, 91%; in the experiment with OVCAR-4 ovarian it was 104%; with SK-OV-3 ovarian, 114%; in the experiment on IGROV1 ovarian, 83.6%; with OVCAR-3 ovarian it was 45.1%. In addition, the growth is 96.4% with NCI/ADR-RES ovarian; 113% in the experiment on T-47D breast; 110% with BT-549 breast; 102% in the experiment on MDA-MB-435 melanoma; 81.7% in the experiment with SW-620 colon; 103% in the experiment with MCF7 breast. The values for the growth with HCT-116 colon, with HCC-2998 colon and with KM12 colon were 83%, 97.1% and 119%, respectively.

As to `COc1cc(/C=C/C(=O)c2ccc(F)cc2)ccc1OCCCCCOc1cc2c(cc1OC)C(=O)N1CCCC1C=N2` (stereo not drawn), the growth in the experiment on OVCAR-8 ovarian is 4.8% (active); in the experiment on OVCAR-5 ovarian, -5.07% (active); in the experiment with OVCAR-4 ovarian, -37.5% (active); in the experiment on SK-OV-3 ovarian it was -4.32% (active); in the experiment on IGROV1 ovarian it was -66.5% (active); in the experiment with OVCAR-3 ovarian, -8.63% (active). Also, the growth with HS 578T breast was -24.8% (active); with NCI/ADR-RES ovarian, 8.85% (active); in the experiment on T-47D breast it was -4.98% (active); in the experiment with BT-549 breast it was -58% (active); in the experiment with MDA-MB-435 melanoma, -87.5% (active); with SW-620 colon, -46.6% (active). Further, the growth in the experiment on MCF7 breast was 16%; in the experiment with HCT-116 colon, -23.9% (active); in the experiment with KM12 colon it was -63.4% (active).

Take `COc1cccc(/C=C2\COc3ccc(O)c(O)c3C2=O)c1OC`: the growth was 18.3% in the experiment with OVCAR-8 ovarian; 2.35% (active) in the experiment on OVCAR-5 ovarian; 35.3% with OVCAR-4 ovarian; 54.8% with SK-OV-3 ovarian; -39.9% (active) in the experiment with IGROV1 ovarian; -18.1% (active) in the experiment with OVCAR-3 ovarian. For the same compound, the growth in the experiment on HS 578T breast is 17.3%; with NCI/ADR-RES ovarian, 16.9%; in the experiment on T-47D breast, 4.89% (active); in the experiment on BT-549 breast, 35.3%; in the experiment with MDA-MB-435 melanoma, 9.09% (active); in the experiment with SW-620 colon it was 4.8% (active). The results for the growth with HCT-116 colon, in the experiment on HCC-2998 colon and in the experiment on KM12 colon were -48.4% (active), 78.6% and 12.9%, respectively.

Turning to `CCCCC(C#N)C(N)=O` (stereo not drawn), the growth in the experiment with RPMI-8226 leukemia is 102%; in the experiment on OVCAR-5 ovarian, 106%; in the experiment on OVCAR-4 ovarian, 107%; in the experiment with SK-OV-3 ovarian, 98.1%; with IGROV1 ovarian, 113%; with OVCAR-3 ovarian, 108%. Moreover, the growth was 101% in the experiment on HS 578T breast; 105% in the experiment with NCI/ADR-RES ovarian; 100% in the experiment on T-47D breast; 114% in the experiment on BT-549 breast; 114% with MDA-MB-435 melanoma; 111% with SW-620 colon. Moreover, the growth with MCF7 breast is 97.7%; in the experiment on HCT-116 colon, 98.4%; with HCC-2998 colon, 104%; with KM12 colon, 119%.
